About 83,000 compounds went through this panel and 20% of them were active in at least one assay; those are over-represented in the sample as a whole.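 Single-concentration screen, 48 h exposure, 96-well plates. Endpoint: percent growth. Below 10 = active.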 Values without a mark were called inactive. Activity calls are given as the source filed them.

What all share (assay): NCI-60 one-dose screen, 48 h (100 = growth as untreated, 0 = no growth, -100 = all killed)
What all share (details): 10 µM unless noted

Test [1] deals with SK-MEL-2 melanoma.
Test [2] concerns SN12C renal.
Test [3] concerns UO-31 renal.
Test [4] deals with TK-10 renal.
Test [5] relates to ACHN renal.
In test [6] the test system is CAKI-1 renal.
For test [7], the system named is A498 renal.
Test [8] has as its system CCRF-CEM leukemia.
The test system of test [9] is MOLT-4 leukemia.
The test system of test [10] is EKVX NSCLC.

Regarding `CCc1cccc2c3c(sc12)C(c1ccc(Cl)cc1)C(C#N)=C(/N=C/c1ccc(Cl)cc1)O3` (stereo not drawn), the growth in test [1] is 31%; in [2] it was 33.9%; in test [3], 39.9%; in [4], 56.4%; in [5], 41.7%; in test [6], 37.5%. In addition, the growth in [7] was -4.9% (active); in [8], 13%; in [9] it was 30.2%.
With `CCOP(=O)(OCC)OC[C@]12CCC(C)(C)C=C1[C@H]1CC[C@@H]3[C@@]4(C)CC[C@H](OP(=O)(OCC)OCC)C(C)(C)[C@@H]4CC[C@@]3(C)[C@]1(C)CC2`, the growth in test [10] was -10.3% (active); in test [2], -70.6% (active); in test [3], -61% (active); in [4], -18% (active); in test [5] it was -8.2% (active); in [6] it was -63% (active). Also, the growth is -8.86% (active) in test [7], -23.2% (active) in test [8] and -20.4% (active) in [9].
For `N/C(=N\C(N)=N\c1nc2ccccc2s1)c1ccc2ccccc2c1`, the growth was 97.7% in test [1]; 75.3% in test [2]; 23.4% in test [3]; 126% in test [4]; 78.4% in test [5]; 36.4% in [6]. Moreover, the growth in [7] was 96.9%; in test [9], 60.6%.
Consider `COc1ccc([C@H]2[C@H](O)C(=O)N2c2cc(OC)c(OC)c(OC)c2)cc1F`, for which the growth in [10] was 44.7%; in test [2] it was 27.3%; in test [3], 34.2%; in [4], 86.2%; in test [5], 24.6%; in test [6], 29.6%. Moreover, the growth in test [7] was -26.1% (active); in test [8], 17.9%; in [9], 15.2%.
Take `O=S(=O)(Nc1ccc(I)cc1Cl)c1ccc(-c2cnc(C3CC3)o2)cc1`: the growth in test [1] was 71.6%; in [2], 42.5%; in [3], 50.9%; in [4], 89.3%; in test [5], 49.2%; in test [6] it was 39.1%. Besides, the growth was 25.2% in [8] and 45% in test [9].
Regarding `N#Cc1cn(Cc2ccc(Cl)cc2Cl)c(C(=O)c2ccc(Br)cc2)c1N`, the growth in test [1] is 97.9%; in test [2], 101%; in test [4], 101%; in [5], 99%; in [6] it was 92.3%; in test [7] it was 86.7%. Moreover, the figures for the growth in test [8] and in [9] were 108% and 98.9%, respectively.
On to `C#CCC#CCN1CCC[C@H]1C(=O)NCC(=O)OC`, for which the growth was 98.4% in [10]; 98.4% in test [2]; 98.5% in test [3]; 99.4% in test [4]; 101% in [5]; 102% in [6]. Moreover, the results for the growth in [7], in test [8] and in test [9] were 129%, 109% and 107%, respectively.
As to `O=S(=O)(NCCCNc1nccc(-c2[nH]c(-c3ccccc3)nc2-c2ccc(Cl)c(O)c2)n1)c1cccc(F)c1`, the growth in test [1] was 18.5%; in test [2], 68.2%; in [3], 56.6%; in test [4], 98.2%; in [5], 57.2%; in [6], 56.1%. Also, the growth was 101% in test [7], 32.9% in [8] and 40.3% in test [9].
As to `O=C(CN1CCN(c2cc(=O)n(-c3ccccc3)c3ccccc23)CC1)Nc1ccc(F)cc1`, the growth was 48.7% in [10]; 77.7% in test [2]; 40.6% in test [3]; 73.1% in test [4]; 65.4% in [5]; 63.7% in test [6]. Moreover, the growth in test [7] was 53.6%; in test [8], 70%; in test [9], 44.4%.
With `COc1cc2oc(-c3cccc(NC(=O)c4cc(N)ccc4Cl)c3)cc(=O)c2c(OC)c1OC`, the growth in test [1] is 110%; in test [2] it was 100%; in test [3], 80.9%; in [4] it was 98.3%; in test [5], 95%; in test [6], 87.9%. Also, the results for the growth in test [7], in test [8] and in test [9] were 82.6%, 64.9% and 72.8%, respectively.
Turning to `N#Cc1c(-c2cccs2)cc(-c2cnccn2)nc1SCC(=O)Nc1ccc(Br)cc1`, the growth in [1] was 106%; in test [2], 87.7%; in test [3], 58.4%; in test [4] it was 83%; in [5], 64.5%; in [6], 64.4%. The values for the growth in [7], in test [8] and in test [9] were 6.18% (active), 83.4% and 89.5%, respectively.
Consider `COc1c(N2CC3CCCNC3C2)c(F)cc2c(=O)c(C(=O)N/N=C/c3ccc(N(C)C)cc3)cn(C3CC3)c12` (stereo not drawn), for which the growth is 114% in [1]; 65.5% in test [2]; 59.1% in [3]; 122% in test [4]; 46.8% in [5]; 90.3% in test [6]. Besides, the growth in test [7] was 113%; in test [8], 29.6%; in test [9], 29.5%.
As to `Cc1ccc(NC(=O)c2ccc(CN3CCOCC3)c(C(F)(F)F)c2)cc1Oc1ccc(-c2[nH]nc3ncnc(N)c23)cc1`, the growth was 65.6% in [10]; 82.3% in [2]; 54.6% in test [3]; 80% in [4]; 58.2% in test [5]; 39.2% in test [6]. Also, the results for the growth in [7], in test [8] and in test [9] were 87.3%, 47.8% and 46.3%, respectively.
Consider `CC[C@@H](CO)Nc1ccc2ncc(C#Cc3cncc(C(=O)Nc4ccc(CN5CCN(C)CC5)c(C(F)(F)F)c4)c3)n2n1`, for which the growth is -93.2% (active) in [1]; -55.4% (active) in test [2]; -85.9% (active) in test [3]; -53.5% (active) in test [4]; -91.4% (active) in test [5]; -82.8% (active) in test [6]. The growth is -98.8% (active) in test [7], 7.24% (active) in test [8] and 3.44% (active) in test [9].

For the origin of these results see PubChem BioAssay (NCI).
